Screening results deposited in PubChem by several laboratories.
This is a sample that favours compounds with a hit; in the whole collection about 6.7% have one here.
Autofluor counter: flagged as autofluorescent in microsphere protease counterscreen; compound autofluorescence counterscreen, microsphere flow cytometry; stronger effect = higher value; fluorescence intensity (concentration not given with the values); actives 3.1% (n = 360,000); in the data active = fluorescence intensity above about 16000; inconclusive = no clear call, values can overlap the other calls
Anthrax LF prot: anthrax lethal factor protease inhibition; P15917; multiplex microsphere protease cleavage assay, LF; inhibition, % at 10 µM; actives 0.12% (n = 360,000); note: plate controls were buffer without enzyme for full effect and enzyme alone for no effect
BoNT F protease: BoNT F light chain protease inhibition; Multiplex microsphere protease cleavage assay, flow cytometry; inhibition, % at 10 µM; actives 0.22% (n = 360,000); AID 588497; in the data active = inhibition above about 35%, passing the limit was not always enough; inconclusive = no clear call, values can overlap the other calls; note: plate controls were buffer without enzyme for full effect and enzyme alone for no effect
Mtb FBA inh: inhibitors of M. tuberculosis fructose-bisphosphate aldolase. actives 2.3% (n = 360,000). inhibition, % at 1 µM. purified M. tuberculosis FBA, fluorescence read-out; in the data active = inhibition above about 27%;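 note: 0% = vehicle and 100% = reference inhibitor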
Target sequence (P9WQA3 whole entry, looked up): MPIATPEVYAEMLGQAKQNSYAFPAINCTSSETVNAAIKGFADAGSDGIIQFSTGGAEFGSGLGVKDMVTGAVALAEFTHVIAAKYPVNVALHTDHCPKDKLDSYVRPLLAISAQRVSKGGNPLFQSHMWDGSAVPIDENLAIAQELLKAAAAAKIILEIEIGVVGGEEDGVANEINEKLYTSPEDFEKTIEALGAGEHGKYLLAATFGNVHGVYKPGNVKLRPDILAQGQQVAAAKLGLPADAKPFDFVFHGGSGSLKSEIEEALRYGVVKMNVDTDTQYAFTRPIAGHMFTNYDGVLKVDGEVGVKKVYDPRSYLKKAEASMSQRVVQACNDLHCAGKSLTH
GDH-TPI inh: GDH-TPI coupled enzyme inhibition counter-screen; GDH-TPI coupled enzyme counterscreen, NADH absorbance; inhibition, % at 4.8 µM; actives 1.2% (n = 360,000); AID 588335; in the data active = inhibition above about 30%;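 note: 0% = DMSO wells and 100% = wells lacking the enzyme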
BoNT-A LC inh2: inhibitors of Botulinum neurotoxin A light chain protease; multiplex microsphere protease substrate cleavage, flow cytometry; inhibition, % at 10 µM; actives 0.17% (n = 360,000); AID 588499; note: plate controls were buffer without enzyme for full effect and enzyme alone for no effect
Numbers without * were called inactive; ? = inconclusive; / = no result given; + = active, no number. Cut-off read from the data, not from the text of the source, unless noted: active = inhibition above about 30%; inconclusive = no clear call, values can overlap the other calls; inactive = below that.

SMILES	Autofluor counter	Anthrax LF prot	BoNT F protease	Mtb FBA inh	GDH-TPI inh	BoNT-A LC inh2
Clc1ccccc1OCCCCN1CCCC1	20741*	-4.9	6.7	2.6	2.8	8.6
Cc1ccc(CN2CC34C=CC(O3)C(C(=O)NCc3ccc5c(c3)OCO5)C4C2=O)cc1 (stereo not drawn)	9906	-2.9	7.7	-3.8	-14.1	0.1
C[n+]1ccc(-c2ccccc2)c2ccccc21	4005	-9.9	-4.0	142.7*	14.8	0.2
O=C(c1ccco1)N(c1ccccn1)c1ccccn1	22821*	-2.0	-0.3	-2.5	19.5	?
COc1ccc(NC(=O)c2ccccc2NC(=O)COc2ccccc2)cc1	4724	4.8	-7.2	-0.3	5.2	-0.2
CCn1c(C)nc2cc(C(=O)N/N=C(\C)c3ccc(N4CCOCC4)cc3)ccc21	3705	3.2	0.5	-3.5	16.9	-1.0
CC(C)(CNC(=O)c1sc2cc(F)ccc2c1Cl)N1CCOCC1	2771	-0.7	-5.4	1.9	-0.8	-0.6
CN(C)C(CNC(=O)c1ccc(C2SCCS2)cc1)c1ccccc1 (stereo not drawn)	5570	1.6	-8.2	2.9	-7.2	-1.8
CN(C)c1cncc(C(=O)O)c1	2136	-2.1	-2.9	7.2	-0.8	0.2
O=[N+]([O-])c1ccc(O)c(C2=NNC(c3ccccc3F)C2)c1 (stereo not drawn)	3441	-3.3	-3.8	8.3	36.4*	-0.6
NC(=O)c1cc2ccc(O)cc2oc1=Nc1ccccc1	3572	-2.4	-2.0	+	16.0	-0.4
CC(=O)Nc1ccc2nc(-c3cccs3)[nH]c2c1	2526	-6.4	-1.0	+	44.0*	-0.3
COc1ccc(CCC(=O)OCC(=O)N2CCN(S(=O)(=O)c3ccc(C)cc3C)CC2)cc1	5823	0.1	3.9	1.2	0.3	-2.5
CN(Cc1nc(-c2ccccn2)no1)S(=O)(=O)c1ccc(Cl)cc1	21655*	0.9	3.9	4.7	9.3	3.8
O=C(O)CCNc1nc(C(F)(F)F)nc2ccccc12	4827	-7.1	12.1	2.5	2.4	-0.5
CCCCOC(=O)Nc1cc(OC)c(Cl)cc1OC	23042*	-2.4	0.1	-1.4	-1.3	1.2
COCCN(CCOC)C(=O)CC(=O)N(CCOC)CCOC	19259*	1.1	1.4	-1.3	-10.9	1.5
Cc1cc(Cl)c(OCCCNCc2ccccc2)c(Br)c1	6234	-8.7	-23.2	-6.6	5.9	-1.1
CCNc1ccc(Br)cc(C(=O)/C=C/c2c(Cl)cccc2Cl)c1=O	6714	28.7	16.3	-2.0	11.0	59.0*
CCNc1oc(-c2cccc3ccccc23)nc1C#N	2512	-7.5	-3.7	+	30.1	-0.7
COc1ccc(NC(=O)CN2CCN(Cc3ccc4c(c3)OCO4)CC2)cc1OC	4587	5.4	3.0	3.4	0.9	0.8
Cc1cc(=O)oc2c3c(cc(OCC(=O)Nc4ccc(CCO)cc4)c12)OC(C)(C)CC3	5483	-12.0	-4.2	156.5*	21.6	-0.3
Cc1ccccc1Cn1nnc(-c2cccc(C(=O)O)c2)n1	7941	3.0	4.8	0.4	10.4	-0.5
Cn1c(=O)c2cc(NC(=O)Cc3ccccc3F)ccc2n1Cc1ccc(Cl)cc1	4167	-1.2	0.2	132.7*	4.5	0.0
O=C(CNC(=O)c1ccccc1Cl)Nc1ccncc1	4345	5.2	-14.4	1.5	-3.2	-2.0
SMILES	Autofluor counter	Anthrax LF prot	BoNT F protease	Mtb FBA inh	GDH-TPI inh	BoNT-A LC inh2
COc1ccc(C2Nc3ccccc3C(=O)N2NC(=O)c2ccccc2)cc1OC (stereo not drawn)	3285	-1.4	-1.0	7.4	2.2	-1.5
CC1(C)C2CCC1(C)C(NCC(O)COc1ccc(C#N)cc1)C2 (stereo not drawn)	3714	-0.1	-20.1	-2.5	7.6	-11.4
O=C1c2ccc(Oc3ccc4c(c3)C(=O)N(CCCCO)C4=O)cc2C(=O)N1CCCCO	4251	-4.9	-6.1	4.6	1.2	-0.8
C=CC1CN(CC(=O)OC)S(=O)(=O)c2ccccc21 (stereo not drawn)	3914	-1.9	2.5	4.9	11.1	-0.5
COc1ccc2occ(C(=O)c3coc4ccc(O)c(CN(C)C)c34)c2c1	23271*	-0.9	-2.9	6.8	6.5	0.2
CC(C)n1cnc2cc(NCc3ccccn3)ccc21	20604*	-3.7	-6.9	2.4	1.9	-2.4
CN(C)S(=O)(=O)c1ccc(C(=O)Nc2nnc(SCC(=O)NCC3CCCO3)s2)cc1 (stereo not drawn)	5818	-1.0	1.8	-1.8	35.0*	-0.7
CCn1nc([N+](=O)[O-])c(C(C#N)c2nc3cc(C(F)(F)F)ccc3s2)c(Cl)c1=O (stereo not drawn)	22515*	-3.3	-0.5	-4.5	19.8	2.1
COC(=O)Nc1nnc(-c2ccccc2Cl)s1	5185	-8.2	-4.6	48.3*	1.9	-0.9
CC1(C)CC(=NOC(=O)c2ccccc2)CC(C)(C)N1	19903*	1.3	2.7	1.5	0.0	2.0
COc1ccc(C(=O)N/C(=C\c2cn(C)c3ccccc23)C(=O)N2CCN(C)CC2)cc1	5649	-0.3	-1.2	-0.7	42.8*	-1.7
Nc1nc(SCC(=O)N2N=C3/C(=C/c4ccco4)CCCC3C2c2ccco2)n[nH]1 (stereo not drawn)	5616	-0.7	0.9	3.9	34.8*	0.3
CCc1c(C(=O)Nc2ccccc2C(N)=O)csc1C	5342	0.8	13.3	3.7	13.4	3.1
CC1CCN(C(=O)Cn2nnc(-c3cccs3)n2)CC1	4267	-2.0	0.4	1.7	-3.8	-0.9
O=C(COC(=O)C1CCN(/C=C/C(=O)C(F)(F)F)CC1)Nc1ccccc1	2009	-0.1	4.3	0.1	25.2	1.1
COc1cc(C(F)(F)F)nc(-c2ccccn2)n1	4218	4.8	-2.2	1.2	-6.1	-1.9
CN(C)S(=O)(=O)c1ccc(C(=O)N(c2ccccn2)c2ccccn2)cc1	22500*	-0.2	1.8	-2.2	-11.4	0.9
COc1ccc(S(=O)(=O)N(C)c2ccc(C(=O)NCCC(C)C)cc2)cc1	19593*	0.4	4.3	-0.1	-3.8	?
CCOc1cc([C@H]2[C@@H]3CCCC[C@]3(O)CCN2CC(=O)NCc2ccco2)ccc1O	22611*	-7.2	-2.1	3.3	-1.9	0.0
COc1ccc(CCn2c(=N)c(C(=O)NCC3CCCO3)cc3c(=O)n4ccccc4nc32)cc1OC (stereo not drawn)	5737	-2.0	13.6	-3.7	11.8	1.6
C(=N\n1cnnc1)/c1cn(Cc2ccccc2)c2ccccc12	8409	4.8	0.2	-2.5	31.5*	0.0
CC1CCc2c(sc(NC(=O)CCC(=O)O)c2C(=O)NC2CC2)C1 (stereo not drawn)	6687	-2.2	-5.8	0.7	9.0	-4.4
CC12CC3(C)CC(C)(C1)CC(C(=O)NC1=NCCS1)(C2)C3	23810*	-2.6	-18.1	-0.1	21.9	?
O=C(N/N=C/c1cccc(C(F)(F)F)c1)c1cc2c(s1)-c1ccccc1CC2	2718	-2.7	-1.6	5.9	5.9	-0.2
Nc1c2c(nc3ccccc13)CCN(Cc1ccccc1)C2	9150	13.8	?	15.7	6.3	6.7
O=C(c1ccc(F)cc1)c1cc2ccccc2o1	24066*	-1.6	1.1	1.1	7.0	-0.9
